Source: PubChem BioAssay (NCI)
About 83,000 compounds went through this panel and 20% of them were active in at least one assay; those are over-represented in the sample as a whole.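 Note: values are percent growth. 100 is the growth of untreated cells, values between 100 and 0 indicate rising inhibition; between -100 and 0 indicates cell death.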 A number with no mark means an inactive call. Calls of active or inactive are those of the source. Rule for the calls: active = growth percent below 10; inactive = the rest.

What was measured:
Experiment in all cases: NCI-60 one-dose screen, 48 h (100 = growth as untreated, 0 = no growth, -100 = all killed)
NCI-H23 lung = settings: 10 µM unless noted
NCI-H226 lung = settings: 10 µM unless noted
NCI-H322M lung = settings: 10 µM unless noted
HOP-62 NSCLC = settings: 10 µM unless noted
NCI-H460 lung = settings: 10 µM unless noted
HOP-92 NSCLC = settings: 10 µM unless noted
NCI-H522 lung = settings: 10 µM unless noted
A549/ATCC NSCLC = settings: 10 µM unless noted
786-0 renal = settings: 10 µM unless noted
COLO 205 colon = settings: 10 µM unless noted
DU-145 prostate = settings: 10 µM unless noted
K-562 leukemia = settings: 10 µM unless noted
MALME-3M melanoma = settings: 10 µM unless noted
MDA-MB-231 breast = settings: 10 µM unless noted
RXF 393 renal = settings: 10 µM unless noted
SF-268 CNS = settings: 10 µM unless noted
SF-295 CNS = settings: 10 µM unless noted
SF-539 CNS = settings: 10 µM unless noted
UACC-257 melanoma = settings: 10 µM
M14 melanoma = settings: 10 µM unless noted

| Compound | growth (NCI-H23 lung) [%] | growth (NCI-H226 lung) [%] | growth (NCI-H322M lung) [%] | growth (HOP-62 NSCLC) [%] | growth (NCI-H460 lung) | growth (HOP-92 NSCLC) | growth (NCI-H522 lung) | growth (A549/ATCC NSCLC) | growth (786-0 renal) | growth (COLO 205 colon) [%] | growth (DU-145 prostate) [%] | growth (K-562 leukemia) | growth (MALME-3M melanoma) | growth (MDA-MB-231 breast) [%] | growth (RXF 393 renal) | growth (SF-268 CNS) [%] | growth (SF-295 CNS) | growth (SF-539 CNS) | growth (UACC-257 melanoma) | growth (M14 melanoma) |
| --- | --- | --- | --- | --- | --- | --- | --- | --- | --- | --- | --- | --- | --- | --- | --- | --- | --- | --- | --- | --- |
| CCOC(=O)C1=C(C)N=C2Sc3ccccc3N2C1c1ccccc1 (stereo not given) | 85.2 | 89.2 | 86.8 | 101 | 91.2% | 75.4% | 73.9% | 82.9% | 87.7% | 96 | 98.2 | 72.8% | 102% | 83.2 | 109% | 101 | 98.3% | 90.3% | 92.6% | 89.5% |
| O=C(COc1ccc(/C=C2\SC(=O)NC2=O)cc1)Nc1ccc(C(=O)/C=C/c2cc3ccccc3nc2Cl)cc1 | 65.3 | 74.9 | 97.8 | 103 | 86% | 88.2% | 65.8% | 78.6% | 83.6% | 96.3 | 88.7 | 41% | 98.5% | 86.6 | 1.92% (active) | 78.2 | 75.6% | 81.5% | 75.3% | 80% |
| CC(C)Sc1nc(NC2CC2)c(C#N)c(-c2ccccc2)n1 | 67.5 | 69.8 | 67.6 | 71.5 | 54.5% | 76.1% | 89.2% | 62.9% | 35% | 79.6 | 99.1 | 87.6% | 57.1% | 82 | 77.5% | 95.8 | 72% | 82.2% | 102% | 95.1% |
| Cn1cc2c(c1)-c1c(sc3nc(-c4ccc(NC(=O)Nc5cc(C(C)(C)C)on5)cc4)cn13)CC2 | 50.7 | 51.8 | 75.6 | 16.7 | 27.5% | 42.8% | 81.5% | 64.5% | -3.49% (active) | 45.6 | 57.9 | 15.3% | 66.2% | 49.8 | -23.4% (active) | 50.5 | -41% (active) | 22.3% | 93.1% | 60.5% |
| O=C1/C(=C/c2ccc([N+](=O)[O-])cc2)SC(=Nc2ccccc2)N1Nc1ccccc1 | 60.5 | 85.1 | 60.9 | 97.1 | 50.9% | 108% | 58.1% | 71.5% | 66.4% | 92.6 | 63.5 | 17.8% | 90.3% | 54.7 | 58.9% | 73 | 87.1% | 65.1% | 89.7% | 80.1% |
| CC(=O)c1sc(Nc2cccc(Nc3nc(C)c(C)s3)c2)nc1C | 63.2 | 65.4 | 61.7 | 77.8 | 45.6% | 63.6% | 46.2% | 65.8% | 55.7% | 77.7 | 45.4 | 40.9% | 69.8% | 80.7 | 47% | 71.1 | 86.5% | 72.2% | 88.7% | 51.3% |
| COC[C@@]1(C)CC[C@]2(C)CC[C@]3(C)C(=CC[C@@H]4[C@@]5(C)CCCNC(C)(C)[C@@H]5CC[C@]43C)C2C1 (stereo not given in full) | 75.4 | 81.3 | 89.4 | 83.9 | 29.8% | 73% | 76.7% | 55.7% | 59.1% | 22 | 73.6 | 6.79% (active) | 56.7% | 77.7 | 72.2% | 77.1 | 3.52% (active) | 62.7% | 60% | 50.1% |
| O=C1NC(=O)/C(=C/c2ccc(OCc3cc4ccccc4nc3Cl)cc2)S1 | 87.1 | 101 | 103 | 105 | 101% | 78.6% | 79.8% | 99.6% | 93.7% | 122 | 100 | 75.2% | 103% | 88.2 | 111% | 110 | 96.4% | 104% | 98% | 104% |
| C#C[C@]1(O)CC[C@H]2[C@@H]3CC=C4c5sc(Nc6cc(Cl)ccn6)nc5CC[C@]4(C)[C@H]3CC[C@@]21C | 35.4 | 22.9 | 59.3 | 14.1 | 13.5% | 18.4% | 30.2% | 37.5% | -70.8% (active) | 21.2 | 42.5 | 7.33% (active) | -21.9% (active) | 32.6 | -52.8% (active) | 10.7 | -68.7% (active) | -53.2% (active) | -35.3% (active) | -51.8% (active) |
| C#CCOc1ccc(/C=N/Nc2nc(-c3cc(Cl)ccc3Cl)cs2)cc1 | 75.3 | 77.2 | 105 | 104 | 96.8% | 69.7% | 84.3% | 103% | 107% | 105 | 102 | 78.7% | 99.3% | 84.7 | 111% | 95.7 | 89.7% | 102% | 103% | 94.8% |
| Cn1cc(-c2nn3cc(-c4ccncc4)nc3s2)c2cc(Cl)ccc21 | 44.5 | 86.1 | 78.3 | 67.4 | 51.5% | 0.128% (active) | 46% | 64% | 89.1% | 31.9 | 74.3 | -1.66% (active) | 48.2% | 73.5 | 75.9% | 67.9 | 35.1% | 82.1% | 89.1% | 52.5% |
| Oc1ccc(-c2nnc(SCc3ccc(O)c4ncccc34)n2-c2ccccc2)cc1 | 19.3 | 15.4 | 19.2 | 19.3 | 3.78% (active) | 4.59% (active) | -4.72% (active) | 6.81% (active) | 19.1% | 28.2 | 24.6 | 10.8% | 3.9% (active) | 30.1 | -7.54% (active) | 10.2 | 5.53% (active) | -6.02% (active) | -4.16% (active) | -28% (active) |
| CC1CCc2c(sc3nc(SCC(=O)N/N=C/c4ccc(Cl)cc4)n(-c4ccccc4)c(=O)c23)C1 (stereo not given) | 90.7 | 91 | 98.1 | 78.4 | 107% | 107% | 93.6% | 101% | 96.5% | 135 | 97.8 | 100% | 99% | 89.5 | -2.72% (active) | 81.6 | 95.2% | 90% | 102% | 102% |
| O=C(CN1CCN(c2cc(=O)n(-c3ccccc3)c3ccccc23)CC1)Nc1ccc([N+](=O)[O-])cc1 | 82.5 | 83.5 | 88.1 | 95.1 | 94.3% | 76.5% | 82.5% | 95.1% | 90.5% | 107 | 99.8 | 71.4% | 83.9% | 77.2 | 68.7% | 89.7 | 103% | 91.7% | 90.3% | 99% |
